# Among all 69,000 compounds or so, about 8,600 (12%) showed an effect of 50% or more. Many of the other results were omitted from the sample, so strong results are more common in it than they were.
# Tested on: Plasmodium berghei
# Experiment: Screen against P. berghei liver stage (PbLuc), transformed with Luciferase, at 10uM
# Type: functional, HepG2
# Settings: tested at 10 uM
row,SMILES,INHIBITION [%]
1,COc1cccc2c(=O)n(Cc3cc(C4CC4)[nH]n3)cnc12,-6.94
2,O=C1[C@@H]2CCN(Cc3ccc(F)cc3)C[C@@H]2OCCN1c1cccnc1,24.9
3,CN(C)c1cc(N2CCN(c3ccccn3)CC2)ncn1,41.1
4,N#Cc1cn(C2CC2)c(=O)n(CC(O)c2ccccc2C(F)(F)F)c1=O (centres undefined),29.4
5,CCn1ncc(CN2C[C@@H]3CCCN3C[C@H]2CCSC)c1C,2.71
6,OCCC1CN(c2ncnc3[nH]cnc23)CCN1Cc1cccs1 (centres undefined),53.7
7,Cc1ccc(CC(=O)NC2CCN(c3cccc(Cl)c3)C2)cn1 (centres undefined),42.7
8,O=C(Cc1ccccn1)N1CC[C@]2(C[C@@H](Oc3ncccc3F)CO2)C1,35.8
9,CCOCC1CN(CCN(C)C)Cc2cnn(CC3CCCC3)c21 (centres undefined),41.2
10,CCCc1nc(C)cc(N2CCNC(C(=O)Nc3ccc(C)nc3)C2)n1 (centres undefined),46.1
11,O=C(CCn1ccc2cc(Br)ccc21)NCc1ccc(C(=O)O)cc1,19
12,CC(C)=CCN1CCN(Cc2cc(C)n[nH]2)CC1CCO (centres undefined),26.6
13,CC(=O)Nc1ccc(Oc2cc(C)nc(C3CCNCC3)c2)cc1,19.15
14,Cc1nccn1-c1ccc(N2CCC(N[C@H](C)C(C)C)CC2)cc1,43
15,CCc1cnc(CNC(=O)NCCCO)s1,-25.6
16,Cc1cc(O)ccc1-c1cc(-c2cnn(C)c2C2CC2)c(C#N)c(N)n1,87.9
17,CC(C)N(C)C(=O)C1CCN(Cc2cnc3ccccn23)CC1,63.3
18,CCOc1ccccc1CCn1cc2[nH]cccc-2c1=O,41.5
19,CCN(Cc1nc2c(cnn2C)c(=O)[nH]1)Cc1ccccc1Cl,-29.8
20,Cn1ccnc1CN1CCc2ncnc(N3CCCC(C#N)C3)c2CC1 (centres undefined),11.3
21,Cc1noc(C)c1CN1CC[C@H]2C[C@H](c3nccs3)O[C@@H]2C1,40.4
22,COCc1c(Cl)cccc1NC(=O)CNC(=O)C(C)(C)C,-17.8
23,COc1c(C(=O)NCc2cnn(C)c2C)nnn1Cc1ccccc1,40.8
24,O=C(c1ccoc1)N1CCC(O)(C(F)(F)F)CC1,30
25,CN(C(=O)c1ccc(Cl)c(S(C)(=O)=O)c1)c1ccccc1,5.91
26,COCCC(=O)N1CCC2(COCc3c(C)nc(NCC4CC4)nc32)C1 (centres undefined),33

row,SMILES,INHIBITION [%]
1,COc1ccc(C)cc1-n1cnnc1C1CCOCC1,13.5
2,Cc1cn(-c2ccccc2)nc1NS(=O)(=O)c1cc(C(=O)O)ccc1Cl,25.4
3,CC(=O)N1CCc2nc(C3CCN(C(=O)c4ccccc4)C3)ncc2C1 (centres undefined),-29.8
4,CC(NCc1c(C(C)C)nn(C)c1N(C)C)C(=O)NC1CCCC1 (centres undefined),-5.94
5,CC(=O)Nc1ccc(SCC(=O)NCC2CCCO2)nn1 (centres undefined),-4.83
6,CCCc1n[nH]c(C2CN(C(=O)c3cncnc3C)CCO2)n1 (centres undefined),36.1
7,COC1CCCN(C(=O)NCC(C)(C)SC)C1 (centres undefined),32
8,Cc1cc(C)n(C2CCCN(C(=O)c3cccc4c3OCO4)C2)n1 (centres undefined),23.7
9,Brc1cccnc1OC1CCNCC1,51
10,O=C(c1cccnc1)N1CCOC(Cc2ccccc2Cl)C1 (centres undefined),0.55
11,CC(=O)N1CCC(c2ncc3c(n2)CCN(C(=O)c2ccccc2)C3)C1 (centres undefined),1.5
12,CC(c1nnc(-c2ccccc2)o1)N1CCC(Nc2ccccc2)CC1 (centres undefined),31.5
13,O=C(c1ccc(F)cc1Cl)N1CCC(Nc2cccnn2)CC1,41.4
14,CCN(CC1CN(Cc2ccccn2)CCO1)c1cccnn1 (centres undefined),-32.2
15,O=C(CCCc1ccccc1)N1CCCC(n2cncn2)C1 (centres undefined),-12.2
16,Cc1noc(C)c1CNC(=O)N(C)C1CCN(c2ccccc2)C1=O (centres undefined),31.2
17,CC(=O)N1CCc2c(nc(N(C)C)nc2N(C)CC2CCCO2)C1 (centres undefined),41.4
18,CC[C@H]1N(Cc2ccc(OC)cc2)CCC[C@]12CCC(=O)N2C,6.27
19,COCCCS(=O)(=O)N1CCN(Cc2cccn2C)CC1,51.1
20,CO[C@@H]1CC[C@H]2[C@H]1OCCN2Cc1ccc(F)c(F)c1,-8.28
21,Cc1cnn(C2CN(Cc3nc(-c4ccccc4C)no3)C2)c1,89.5
22,Cc1cc(C)n(CC2CCCN2C(=O)Cc2c(C)nc(C)[nH]c2=O)n1 (centres undefined),2.3
23,Cn1ccnc1C(=O)N1CCCC(Cn2cc(CO)nn2)C1 (centres undefined),47.6
24,O=C1CCC2(CCN(Cc3cscn3)CC2)CN1C1CCC(O)CC1 (centres undefined),-60.7
25,CC(NC(=O)C1CCCC1)c1nncn1C(C)C (centres undefined),52.2
26,Cc1noc(-c2cccnc2N2CCN(c3cnn(C)c3)CC2)n1,-26.8

row,SMILES,INHIBITION [%]
1,Nc1nc2cn(C3CCCC3)c(=O)c-2c[nH]1,51.8
2,Cc1ccc(CN2CCc3ncc(CNS(C)(=O)=O)n3CC2)o1,35.1
3,CC1(C)[C@@H]2CC=C(CN3CCCn4nc(CNS(C)(=O)=O)cc4C3)[C@H]1C2,25.7
4,OCCCN1CCCC1c1nc(Cc2ccc(F)cc2)no1 (centres undefined),14.9
5,Cc1nc(-c2ccc(F)cc2)nc2c1CCN(C(=O)CN(C)C)CC2,37.9
6,O=C(c1ccnnc1)N1CCN2C[C@H](OCc3ccccn3)C[C@H]2C1,-5.05
7,Cc1nc(C2CCCN(c3ncc(Br)cn3)C2)no1 (centres undefined),19.8
8,COCC(=O)N1CCN(C)C(=O)C(Cc2ccc(-c3cccs3)cc2)C1 (centres undefined),6.26
9,O=C(c1cccs1)N1C[C@@H]2OCCN(CC3CCCO3)[C@@H]2C1 (some centres undefined),-17.1
10,Cc1cc(-c2cnn(CCNC(=O)Cc3ccccn3)c2C2CC2)on1,60.4
11,CCN(Cc1ccco1)C(C)c1nc(C)no1 (centres undefined),-97.2
12,CCOC(=O)CNC(=O)N1CCN(c2ncccn2)CC1,63.5
13,CNC(=O)CN1CCOC(c2cccc(N)n2)C1 (centres undefined),-5.8
14,C1CCC(CNC2CCCN(Cc3noc(C4CC4)n3)C2)C1 (centres undefined),7.43
15,CC(C)c1cc(C(=O)NCCc2nc(-c3ccncc3)n[nH]2)[nH]n1,5.7
16,CC(C)NC(=O)[C@H]1C[C@@H]2[C@@H](C1)OCCN2Cc1cnn(C)c1,-4.56
17,CNCC(=O)N1CCCC(c2cccc(Nc3nc(C)cc(C)n3)n2)C1 (centres undefined),33
18,Cn1cc(CN2C[C@@H]3COC[C@]3(COc3ccc(C#N)cn3)C2)cn1,-43.2
19,CC(O)c1cn(CC2CCN(C(=O)c3cscn3)CC2)nn1 (centres undefined),30.3
20,CN(C)C(=O)N1CC[C@@H](O)[C@@H]1Cc1cnn(C)c1,19.5
21,Cc1nc(CN2Cc3nccn3CC(COCC3CC3)C2)cs1 (centres undefined),41.2
22,COc1ccc2c(c1)OCC(CNC1CCc3nc(C)nn3C1)=C2 (centres undefined),85.2
23,O=C1CCC(c2nc(C3CCN(C(=O)C4CC4)CC3)no2)N1 (centres undefined),14
24,CN(C)CCN1CCCC12CCN(C(=O)c1cnccn1)CC2,24.9
25,CC(c1ccco1)N(C(=O)NCc1ccon1)C1CC1 (centres undefined),72.6
26,Cn1nc(C2CCCN(Cc3cc(F)cc(F)c3)C2)c2nccnc21 (centres undefined),36.4

row,SMILES,INHIBITION [%]
1,O=C(c1ccccn1)N1C[C@H]2CC[C@@H](C1)N(C(=O)c1ccsc1)C2,20.6
2,COc1ccc(CN(C)[C@@H]2CN(C(=O)c3cccnc3)C[C@H]2O)cc1,52
3,Cc1[nH]c2c(C)ccc(C)c2c1CC(=O)NCC(O)c1cccnc1 (centres undefined),76.5
4,c1ccc(CCCN2CCCN(c3ncnc4[nH]ccc34)CC2)cc1,52.7
5,CCS(=O)(=O)CCN1CCN(C2CCC(C(C)C)CC2)CC1 (centres undefined),13.8
6,CCCc1nnc2sc(CC3CN(Cc4ccccc4)CCO3)nn12 (centres undefined),59.2
7,COC(=O)CCN(C)Cc1cc(Br)cs1,60.2
8,CC(=O)Nc1nc(C2CN(C(=O)C3CCC3)C2)cs1,37.6
9,O=C1CC(c2ccc(F)c(F)c2)c2snc(C(=O)O)c2N1 (centres undefined),27.6
10,CN(C)CC(=O)N1CCN(CC(O)c2ccc(F)cc2)CC1 (centres undefined),-11.4
11,Cc1nc(CN2C(=O)COC3(CCN(C(N)=O)CC3)C2C)cs1 (centres undefined),-10.3
12,Cc1nc(COC[C@H]2CCC[C@]23CN(CC2CC2)CCO3)cs1,54.4
13,CCCc1cc(C(=O)NCCC2=CCCCC2)[nH]n1,-73.5
14,Cc1cccn2c(=O)cc(OC(=O)c3ccc(OC(C)C)cc3)nc12,-5.59
15,COCCCN1C(=O)CC[C@H]2CN(c3cnc4ccccc4n3)CC[C@H]21,28.5
16,CNC(=O)CN(C)C(=O)c1cc(Cl)c(Cl)n1C,37.1
17,CCN(CC)CCNc1c(-c2ccccc2)c(=O)c1=O,4.07
18,O=C(NCc1ccccc1F)N1CCCCC1C1OCCO1 (centres undefined),-6.88
19,COCC(=O)NCc1cc(=O)n2c(n1)CN(Cc1nccs1)CCC2,44.8
20,O=C(O)CN1CCCC2(CCN2Cc2cccc(F)c2)C1 (centres undefined),44.8
21,Cc1cc(C)n(C2CCCN(C(=O)Cc3cn4ccsc4n3)C2)n1 (centres undefined),-15.52
22,Clc1cccc(-n2cnnn2)c1N1CCCCC1,67.3
23,Cc1ccc(-c2nc(CCNCc3ccncc3)co2)cc1,49.6
24,Cc1ccc2c(c1)c(C)cc(=O)n2CCC#N,11.2
25,COc1ccc2cc(CNCc3c(C)nn(C)c3N(C)C)ccc2c1,53
26,Cc1cccc(C(=O)Nc2ccc(OC3CCN(C)CC3)cc2)c1,63.5

# Reference: ChEMBL document CHEMBL4513216, “Probing the Open Global Health Chemical Diversity Library for Multistage-Active Starting Points for Next-Generation Antimalarials” (ACS Infect Dis, 2020)
